The panel holds about 83,000 compounds, 20% with a hit somewhere; the sample as a whole holds those more often.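 Cell lines were cultured in 96-well plates, exposed to a single compound concentration, and assessed for percent growth 48 hours later.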 Unmarked numbers belong to inactive results. Active and inactive are the calls of the source. The calls were made as follows: active = growth percent below 10; inactive = the rest.

Experimental findings from PubChem BioAssay (NCI) are described below.

The test system of this experiment is NCI/ADR-RES ovarian. The experiment can be described thus: NCI-60 one-dose screen, 48 h (100 = growth as untreated, 0 = no growth, -100 = all killed). The note with it: 10 µM unless noted.
Regarding `CCNC(=S)N(Cc1ccccc1)Cc1ccccc1`, the growth was 106%.

For `COc1cccc(CC(C)=C(c2ccc(OCCCN(C)C)cc2)c2ccc(OCCCN(C)C)cc2)c1`, the growth is -70% (active). For `N[C@@H](CO)C(=O)O`, the growth was 95.4%. Next, `O=C(c1ccc(C(F)(F)F)c(Cl)c1)N(Cc1ccc(Cl)cc1)c1ccc(-c2cc(C(F)(F)F)[nH]n2)c(O)c1`: 2.97% (active); `c1ccc(C(Nc2ccccn2)(c2ccccc2)c2ccccc2)cc1`: 63.3%. With `CC[C@H](Nc1nc(N)nc(N)c1Cl)c1nc2cccc(NCc3ccc(C(=O)NO)cc3)c2c(=O)n1-c1ccccc1` the figure was 81.8%. Next, `N#Cc1nc(-c2ccc(Cl)cc2)cc(-c2ccc(Nc3nc(N4CCCCC4)nc(N4CCCCC4)n3)cc2)c1N`: 102%. Take `C#CC[C@@H]1C[C@]2(C)[C@H]3CC=C4[C@H]5[C@@H](C)[C@H](C)CC[C@]5(C(=O)NCCCCN)CC[C@@]4(C)[C@]3(C)CC[C@H]2C(C)(C)[C@H]1OC(C)=O`: the growth is 86.1%. Next, `Cn1nc(C(F)(F)F)cc1-c1c[nH]c(OCc2ccc(Cl)cc2)c(-c2ccc(Cl)c(C(F)(F)F)c2)c1=O`: 1.94% (active); `COc1ccc(NC(=O)c2ccc(C(F)(F)F)nc2Nc2ccc(Cl)cc2C)cc1Cl`: 13.3%; `O=C(Cn1nncc1CN1C(=O)CSC1=O)Nc1ccc(F)cc1`: 97.6%. Next, `COc1ccc(NC(=O)/C=C/c2ccc(Cl)c(Cl)c2)cn1`: 1.03% (active); `CCCCNCC(O)c1cc(-c2ccc(C(F)(F)F)cc2)nc(-c2ccc(C(F)(F)F)cc2)c1` (centres undefined): -53.9% (active); `CCCc1cc2c(cc1CN(Cc1cc3c(cc1CCC)OCO3)C(=N)OCC)OCO2`: 91.2%. With `CCCNC(=S)N/N=C(\C)c1ccccn1` the figure was 11.5%; with `C#CC[C@@H]1C[C@]2(C)[C@H]3CC[C@@H]4[C@H]5C(C(=C)C)CC[C@]5(C(=O)NCCCN5CCN(CCCN)CC5)CC[C@@]4(C)[C@]3(C)CC[C@H]2C(C)(C)[C@H]1OC(C)=O` (some centres undefined), 38.8%. Turning to `COc1cc2nccc(Oc3ccc(NC(=O)C4(C(=O)Nc5c(F)cc(F)cc5F)CC4)cc3)c2cc1Oc1ccc(N)cn1`, the growth is 82.3%. With `COc1ccc2[nH]c(C(=O)OCc3ccc4cccc(O)c4n3)cc2c1` the figure was -18.9% (active). Next, `CCOCC(O)(c1ccc(Cl)cc1)c1ccc(Cl)cc1`: 99.7%; `Cc1cc(C)cc(NC(=O)Cn2nncc2CN2C(=O)CSC2=O)c1`: 96.3%; `Cc1ccc(NC(=O)Cn2nncc2CN2C(=O)CSC2=O)cc1C`: 96.1%.

Regarding `COC(=O)/C=C/c1cc(OC(C)=O)c2c(c1)[C@@H](C(=O)OC)[C@H](c1ccc(OC(C)=O)c(OC(C)=O)c1)O2`, the growth is -5.91% (active). With `N=c1n(Cc2ccccc2)c(N)cc(=O)n1Cc1ccccc1` the figure was 10.6%; with `CC(C)[C@H](CN)NC[C@H](C)NS(=O)(=O)c1ccc(C(C)(C)C)cc1`, 104%.

Regarding `COc1ccc(/C(=C\c2ccc3c(c2)OCO3)C(=O)Nc2nc3ccccc3s2)cc1`, the growth was 100%. With `Cc1ccc(-c2cnc3sc4ccc(Cl)cc4n23)cc1` the figure was 94.6%; with `COc1cc(C2Nc3ccccc3S2)cc(CN2CCOCC2)c1O` (centres undefined), 34.2%.

Take `CC1=C(O)C(=O)C(c2c(C)cc(C)c(Br)c2C)=C(O)C1=O`: the growth is 73.4%. Next, `CC(C)OC(=O)c1ccc([N+](=O)[O-])cc1`: 104%; `COc1cc(CN2CCO[C@H](COc3cccc(F)c3)C2)ccc1Cl`: 26%.

On to `COc1cc(NC(C)CCCN)c2ncccc2c1Oc1ccc(Cl)cc1` (centres undefined), for which the growth was 77.3%. Next, `OC(c1cc(-c2ccc(C(F)(F)F)cc2)nc(-c2ccc(C(F)(F)F)cc2)c1)C1CCCCN1` (centres undefined): -68.6% (active); `C=CCn1c(C)nc2cc(Nc3nc(Nc4ccc5nc(C)n(CC=C)c5c4)nc4ccccc34)ccc21`: 101%; `Fc1ccc2c(CN3CCO[C@H](COc4cccc(Cl)c4)C3)c[nH]c2c1`: 47.3%.
